# According to PubChem BioAssay AID1906 (The Scripps Research Institute Molecular Screening Center, 2009):
# The whole screen tested about 300,000 compounds, of which about 1,500 (0.5%) were called active. This is one part of a sample in which actives are shown more often than they occur. A number with no mark means an inactive call.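 How the source made its calls: active means inhibition above the mean of all tested compounds plus 3 SD, set per screening campaign (cut at about 17% in these data); inactive means the rest.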
# Tested on: cathepsin L1 (Fasciola hepatica)
# Test: Fasciola hepatica cathepsin L1 inhibitors, primary screen, counter-screen for PFM18AAP inhibitor project, biochemical, QFRET, fluorogenic peptide substrate (AID 1906);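 further: 0% = plate median of test compound wells and 100% = 1 µM Z-Phe-Ala-diazomethylketone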
# Conditions: recombinant F. hepatica cathepsin L1, Z-Leu-Arg-MCA fluorescence; at 5.96 µM; hits give high values
row,Structure (SMILES),inhibition
1,COC(=O)C(C)N(C#N)c1nc(C)nc(C)n1 (centres undefined),1.79%
2,CCC(C)N1CC(=O)N2Cc3[nH]c4ccccc4c3C[C@H]2C1=O (some centres undefined),5.23%
3,O=C(CSc1nc2ccccc2[nH]1)N/N=C/C=C\c1ccccc1[N+](=O)[O-],4.39%
4,CC(=O)N(C1=C(Cl)C(=O)c2ccccc2C1=O)c1ccc(C(=O)O)cc1,41.1% (active)
5,O=C(CCl)Nc1cccc(CP(=O)(c2ccccc2)c2ccccc2)c1,72% (active)
6,NC(=O)c1ccsc1NC(=O)COC(=O)Cc1n[nH]c(=O)c2ccccc12,2.85%
7,COc1ccc(CNC(=O)C2(CC3CC(c4ccccc4)=NO3)CCN(C(=O)c3cccc(O)c3)CC2)cc1 (centres undefined),-1.66%
8,Cc1ccc(NC(=S)N(CCN2CCCCC2)Cc2ccco2)cc1C,-2.51%
9,CCCCCCCNC(=O)C1(CC2CC(c3cccc(Br)c3)=NO2)CCN(C(=O)c2cc(OCC)c(OCC)c(OCC)c2)CC1 (centres undefined),30% (active)
10,Cc1sc(NC(=S)NC(=O)c2cccs2)nc1-c1ccc(CC(C)C)cc1,-0.85%
11,C=CCNC(=O)CSc1nc2scc(-c3ccco3)c2c(=O)n1CC=C,35.5% (active)
12,O=C(Nc1cc2c3c(c1)CC(=O)N3CCC2)c1ccccc1F,-1.43%
13,O=c1[nH]c(N2CCOCC2)nc2ccccc12,0.18%
14,CCCOC(=O)Cc1c(O)c2ccccc2[nH]c1=O,46.3% (active)
15,COc1ccc(C(CCN(Cc2ccc(OC)c(OC)c2)C(=O)CCl)c2ccccc2)cc1 (centres undefined),59.9% (active)
16,CC(C)C(=O)Nc1c(O)c2ccccc2[nH]c1=O,-1.29%
17,CC(=O)Nc1ccc(S(=O)(=O)N(C)CC(=O)NCCC2=CCCCC2)cc1,-4.22%
18,CC(=O)c1ccccc1NC(=O)CC1(CC(=O)O)CCCCC1,2.79%
19,Cc1cc2cc3c(N)[nH]nc3nc2cc1C,0.69%
20,CN(C)C(CNC(=O)c1cccc(C#N)c1)c1ccco1 (centres undefined),22.2% (active)
21,CC(C)C[C@H](NC(=O)[C@@H]1O[C@H]1C(=O)O)C(=O)NCCCCN=C(N)N,112% (active)
22,Cc1cccc2nc(CNc3ccc(F)cc3)cn12,-0.43%
23,COc1ccc(CCNC(=O)CN2C(=O)CCSc3ccccc32)c(OC)c1,-0.1%
24,CCCCCNC(=O)C1c2ccccc2Oc2ccccc21,-9%

row,Structure (SMILES),inhibition
1,Cc1cc(NC(=O)CCC(=O)N(Cc2ccccc2)C(C(=O)NC2CCCC2)c2ccc(C)o2)no1 (centres undefined),29.5% (active)
2,CC(=O)c1cc(C#N)c(SCC(=O)C(C)(C)C)nc1C,5.58%
3,C[C@@H](O)c1nc2ccccc2n1N,-3.93%
4,CC(C)(O)C(=O)NN(C(=O)c1ccccc1)c1cccc(Br)c1,-2.56%
5,CCOC(=O)/C(=C\c1ccc([N+](=O)[O-])cc1)C(=O)c1cc(C(C)=O)c(Nc2ccccc2)s1,-2.81%
6,Cc1cccc(-n2c(C)cc(/C=N/NC(N)=S)c2C)c1,35.5% (active)
7,CC(=O)N(CCCN(C)C)c1nc2ccc(C)cc2s1,2.99%
8,NC(=O)C1CCN(C(=O)/C(=C/c2ccco2)NC(=O)c2ccccc2)CC1,3.81%
9,Cc1ccc(/C=C/C(=O)Nc2ccc([N+](=O)[O-])c(NC(=O)/C=C/c3ccc(C)o3)c2)o1,7.56%
10,CCOc1cc(N2CCOCC2)c(OCC)cc1NC(=O)COc1cccc(Cl)c1,30.1% (active)
11,CC(C)CN(CC(C)C)CC(O)CN(c1ccccc1)S(=O)(=O)c1ccccc1[N+](=O)[O-] (centres undefined),4.97%
12,CCCCn1c(N)c(N(CC(C)C)C(=O)CSc2ccc([N+](=O)[O-])cc2)c(=O)[nH]c1=O,0.91%
13,c1csc(CN2CCN(Cc3cccs3)C2c2cccs2)c1,17% (active)
14,Cc1ccc(CNC(=O)Cn2cnc(S(=O)(=O)N3CCCCC3)c2)o1,17.4% (active)
15,CC(C(=O)NCCc1ccc(S(N)(=O)=O)cc1)N1C(=O)CC(C)(C)Sc2ccccc21 (centres undefined),3.12%
16,O=C(NC(=S)NC1CCS(=O)(=O)C1)c1cccc([N+](=O)[O-])c1 (centres undefined),-1.84%
17,CC(N)C12CC3CC(CC(O)(C3)C1)C2 (centres undefined),-3.06%
18,COc1cc2ccccc2cc1C(=O)N(CCN(C)C)c1nc2c(F)cccc2s1,3.44%
19,COc1ccccc1C(CNC(=O)c1cccc(NS(=O)(=O)c2ccc(Br)cc2)c1)N(C)C (centres undefined),4.17%
20,Cc1cc(=O)[nH]c(S)c1C#N,3.28%
21,CC(=O)c1cccc(NC(=O)C2CCCN(S(=O)(=O)c3cccc4nonc34)C2)c1 (centres undefined),4.35%
22,O=C(CSC1CC(=O)N(CCc2ccccc2)C1=O)Nc1ccc(Cl)cc1 (centres undefined),-0.89%
23,C/C(=N\NC(=O)c1ccc2ccccc2c1)c1cccnc1,0.17%
24,CC(=O)c1cccc(NC(=S)N2CCN(S(C)(=O)=O)CC2)c1,-1.96%

row,Structure (SMILES),inhibition
1,Cc1ccc(C2Nc3ccccc3C(=O)N2CCN2CCNC2=O)cc1 (centres undefined),28.6% (active)
2,Cc1c(C=O)c2ccccc2n1CCOc1ccccc1,1.89%
3,Cc1cc(C)c(NC(=O)CN2CCOCCOCCOCCOCC2)c(C)c1,2.85%
4,CC1(C)NC(=O)N(CCCCSc2ccc(Cl)cc2)C1=O,3.34%
5,C#CCOCCOCCOCCNc1nc(N2CCN(C(=O)C([C@@H](C)CC)n3cc(C(N)COC(=O)C(F)(F)F)nn3)CC2)nc(N2CCN(C(=O)[C@H](Cc3ccc(O)cc3)n3cc(C(N)[C@H](C)CC)nn3)CC2)n1 (some centres undefined),-2.06%
6,COc1ccccc1C(=O)NC(CCSC)C(=O)NNC(=O)c1ccccc1C (centres undefined),7.41%
7,Cc1ccc2oc(=O)c3cnn(CC(=O)N4CCCCCC4)c3c2c1,-4.76%
8,Cc1cccc(NC(=O)CCN2CC(C)CC(C)C2)c1 (centres undefined),-3.49%
9,Cc1cc(CNC(=O)C2CCC(=O)N(CCc3ccc(Cl)cc3)C2)no1 (centres undefined),1.95%
10,CCOC(=O)NC(=O)CSc1nnc(SCCC(=O)O)s1,-3.27%
11,N#C/C(=C\c1ccccc1)c1n[nH]c(Cn2cncn2)n1,3.03%
12,O=C(O)c1ccc2c(c1)C(=O)N(NC(=O)c1ccc(O)cc1)C2=O,-4.02%
13,CCOC(=O)Cc1ncccc1C(=O)Nc1ccc(OC(F)(F)F)cc1,2.95%
14,Cc1nn(CC(=O)NC2CCCCC2)c(=O)c2cccn12,-0.36%
15,CC(Oc1ccc(F)cc1)C(=O)Nc1ccccc1C(=O)NC1CC1 (centres undefined),-1.06%
16,Cc1onc(-c2ccccc2)c1C(=O)NNC(=S)NC(=O)c1ccc(F)cc1,6.16%
17,C/C(=N\NC(=O)c1cccnc1)c1ccc(-c2ccccc2)cc1,2.6%
18,O=C(Nc1ccc(-c2nnc(-c3ccccc3)o2)cc1)C1CCCO1 (centres undefined),0.12%
19,O=C(c1ccc(-c2ccccc2)cc1)C1CCCN(C(=O)c2cncs2)C1 (centres undefined),0.67%
20,COc1ccc(C(=O)NC(=S)N2CCNC(=O)C2CC(=O)OC(C)C)cc1 (centres undefined),-3.41%
21,CC(C)Cc1nnc(NC(=O)CCC(=O)Nc2ccc3cn[nH]c3c2)s1,-6.53%
22,Cc1cc(NC(=O)CCC(=O)N(c2cccc(F)c2)C(C(=O)NC2CCCC2)c2ccncc2)no1 (centres undefined),-0.94%
23,COn1c(=O)c(=O)n(OC)c2ccccc21,2.56%
24,COc1ccccc1CCNC(=O)C(=O)NCCC1CCCCN1S(=O)(=O)c1cccs1 (centres undefined),17.3% (active)

row,Structure (SMILES),inhibition
1,CC1=NNC(=O)C1CC(=O)N/N=C/c1ccncc1 (centres undefined),2.89%
2,CCOC(=O)C(C)n1nc(-c2ccccc2)c2ccccc2c1=O (centres undefined),3.78%
3,COc1cccc2sc(N(CCCN(C)C)C(=O)CCS(=O)(=O)c3ccccc3)nc12,52.7% (active)
4,Cc1ccc(S(=O)(=O)CC(=O)Nc2nnc(C)s2)cc1,-3.43%
5,O=C(COc1ccc(S(=O)(=O)N2CCCCC2)cc1)NCc1ccccn1,-1.94%
6,Cc1ccc(SCC(=O)Nc2nncs2)cc1,-3.07%
7,CC(C)N(C(=O)c1ccc(-c2ccccc2F)cc1)C(C)C,-3.72%
8,COc1ccc(COC(=O)NC(C(=O)O)c2ccccc2)cc1 (centres undefined),0.08%
9,CCOC(=O)NN1C(=O)c2ccccc2NC1c1cccc(O)c1 (centres undefined),7.1%
10,COC(=O)C1(CCSC)NC(c2ccc(OC)cc2OC)C2C(=O)N(c3cccc(C(C)=O)c3)C(=O)C21 (centres undefined),-14.2%
11,Cc1cc(C)n(-c2nc(O)cc(=O)[nH]2)n1,-2.61%
12,COCc1cc(C)nc(SCC(=O)Nc2cccc(C)c2)c1C#N,-0.64%
13,COC(=O)c1ccccc1Oc1c(F)c(F)nc(N2CCOCC2)c1F,0.49%
14,CCOC(=O)C1=C(O)/C(=C/c2cc(C)n(-c3ccccc3)c2C)N=C1C,-0.93%
15,COc1ccc(C2=NS(=O)(=O)N(C)C(C(=O)NC(C)c3ccccc3)=C2)cc1 (centres undefined),11.2%
16,COc1ccc(CC(NC(C)=O)C(=O)N2CCN(C(=O)Nc3cccc(Cl)c3)CC2)cc1OC (centres undefined),-4.54%
17,O=C(OCN1C(=O)c2ccccc2C1=O)/C(=C\c1ccco1)NC(=O)c1ccccc1,83.3% (active)
18,O=C(Cc1c(Cl)cccc1Cl)NC1CC1,4.27%
19,O=C(Nc1nnc(CCc2ccccc2)s1)C1CCCO1 (centres undefined),18% (active)
20,COc1ccc(NC(=O)CN2C(=O)COc3ccc(S(=O)(=O)N4CCOCC4)cc32)cc1,-1.53%
21,CCSc1nsc(NC(=O)Nc2cccc(C(C)=O)c2)n1,18.9% (active)
22,Cc1c(C(=O)OC(C)C)sc(NC(=O)c2cccnc2)c1C#N,2.51%
